# High-throughput results (PubChem BioAssay)
# An excerpt weighted towards active compounds, which were near 5.7% of everything screened.
# hcDAF-12 act: activates DAF-12 receptor from parasite H. contortus; HEK293 hcDAF-12 lit1-tk-luc reporter, luminescence; 0% DMSO, 100% Δ7-dafachronic acid; activation, % at 6.8 µM; 1.4% of 370,000 active;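 active = activation above the mean of all tested compounds plus 3 SD, cut at about 5.5% in these data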;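 also: 100% = response to 3 µM Δ7-dafachronic acid high control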
# DAX1 inh-1: inhibitors of human orphan nuclear receptor DAX1 (NR0B1) | HEK293 Gal4-DAX1 luciferase reporter, luminescence | inhibition, % at 6.75 µM | 0.99% of 340,000 active | AID 504766;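 active = inhibition above the mean over all tested compounds plus 3 SD, cut at about 4.2% in these data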;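 also: 0% = DAX1-transfected cells with DMSO and 100% = empty-vector control cells with DMSO; inhibition shows as a rise in luminescence from relieved DAX1 repression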
# DAX1 inh-2: inhibitors of DAX1 repression of SF-1 activated StAR promoter; 1.1% of 370,000 active; HEK293T StAR-luciferase reporter, SF-1/DAX-1 repression relief; AID 652010; inhibition, % at 6.8 µM;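 active = inhibition above the mean over all tested compounds plus 3 SD, cut at about 3.6% in these data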;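 also: 0% = DAX-1 cells with DMSO and 100% = cells lacking DAX-1 with DMSO; higher inhibition means more luminescence from relief of DAX-1 repression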
# AHR act: activators of human aryl hydrocarbon receptor; P35869; AHR-responsive luciferase reporter cells, luminescence; activation, % at 5 µM; 2.5% of 320,000 active; AID 2796; in the data active = activation above about 47%;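 also: 0% = vehicle wells and 100% = reference agonist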
# ssDAF-12 act: S. stercoralis DAF-12 activation, primary screen. activation, % at 6.8 µM. AID 652126. HEK293 ssDAF-12/GRIP1 lit1-tk-luc reporter, luminescence; % of 3 µM dafachronic acid response. 1% of 370,000 active;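 active = activation above the mean over all tested compounds plus 3 SD, cut at about 0.9% in these data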;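 also: 0% = DMSO-only wells and 100% = 3 µM delta7-dafachronic acid wells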
# hgDAF12 agonist: agonists of H. glycines DAF-12 nuclear receptor; HEK293 GAL4-hgDAF12 UAS-luciferase reporter, agonist luminescence; normalized to butyrate control; activation, % at 6.8 µM; 1.8% of 370,000 active;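 active = activation above a cutoff set at the mean of all screened compounds plus 3 SD, cut at about 10% in these data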;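 also: 0% = DMSO wells and 100% = sodium butyrate wells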
# hgDAF12 ag: confirmation of H. glycines DAF-12 agonists. AID 743050. activation, % at 6.8 µM. 80% of 3,300 active. shares compounds with hgDAF12 agonist. HEK293 GAL4-hgDAF12 luciferase reporter, agonist mode; percent of butyrate response;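 active = mean activation over triplicate wells above the hit cutoff derived from the earlier primary screen, cut at about 11% in these data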;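 also: 0% = DMSO low control and 100% = 2 mM sodium butyrate high control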
# LXRb DAF12 ctr: counter-screen for DAF-12 agonists: agonists of human LXR-beta; AID 743051; 3,300 tested, under 10 active; activation, % at 6.8 µM; HEK293 Gal4-LXR luciferase reporter, 24 h; shares compounds with hgDAF12 agonist;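 active = mean activation of the triplicate above a set limit carried over from the primary screen, none filed active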
# The depositor's hits bear a star; . = no result given.
SMILES,hcDAF-12 act,DAX1 inh-1,DAX1 inh-2,AHR act,ssDAF-12 act,hgDAF12 agonist,hgDAF12 ag,LXRb DAF12 ctr
Cc1nc(C(C)NC(=O)CCc2nnc(CCCc3ccccc3)o2)c(C)s1 (stereo not drawn),1.9,-0.3,1.2,14.9,0.5,13.2*,9.9,0.2
CCCC(=O)Nc1nc2ccc(OCC)cc2s1,0.7,-0.1,3.4,19.9,-0.3,16.6*,14.8*,0.5
COc1cc(NC(=O)CCn2c(=S)[nH]c3ccccc3c2=O)cc(OC)c1OC,-0.4,-0.9,0.8,.,-1.2,-0.1,.,.
Cc1cccc(C(=O)Nc2nc3ccc(S(C)(=O)=O)cc3s2)c1,0.6,2.7,0.5,.,0.0,8.6,.,.
COc1ccc(C(=O)Nc2ccc(SC(F)F)cc2)cc1,2.5,-0.6,1.0,1.3,-0.7,15.1*,11.5*,0.5
Cc1ccccc1OCCNC(=O)c1ccc2ccccc2n1,2.2,2.6,3.1,10.1,-0.4,15.3*,12.1*,0.6
Cc1[nH]c2ccccc2c1/C=N/NC(=O)CNC(=O)c1ccco1,3.3,.,0.7,12.2,-0.5,1.6,.,.
COc1ccc(C2CC(c3ccncc3)=NN2c2ccc(S(N)(=O)=O)cc2)cc1 (stereo not drawn),4.5,3.7,2.9,.,0.5,26.1*,21.5*,0.6
c1ccc(-c2csc(-c3ccncc3)n2)cc1,0.5,0.5,-0.4,5.6,-1.0,3.1,.,.
CC1CCN(CC(=O)c2cccs2)CC1,1.5,-0.7,0.4,3.9,0.5,9.8,.,.
CCc1cc(C(=O)COc2ccc(F)cc2)c(O)cc1O,-0.3,1.3,0.7,6.2,-0.7,4.3,.,.
O=C1C(C=NCCCN2CCCC2=O)=C(O)c2ccccc21,3.9,1.9,2.1,11.5,-0.3,18.6*,7.5,0.3
Cc1nn(-c2ccccc2)c(C)c1/C=C/C(=O)OCC(=O)Nc1ncc(Cl)cc1Cl,0.9,0.3,1.5,7.3,-0.6,0.5,.,.
COc1cc(/C=N/OCC(=O)Nc2cc(C)cc(C)c2)ccc1OCc1ccc(Cl)cc1,4.5,-0.5,1.3,13.0,-0.6,15.6*,10.3,0.5
O=C1C(=O)c2ccccc2C(O)=C1c1ccccc1F,-1.6,1.6,-0.8,2.9,-1.1,-4.8,.,.
CCOC(=O)Nc1ccc2c(c1)C(=NO)c1ccccc1-2,3.9,2.9,2.8,.,0.7,18.1*,12.6*,0.6
Cc1cc(/C=C2\SC(=S)NC2=O)c(C)n1-c1ccc(O)cc1,3.8,0.0,2.5,4.3,-0.1,13.5*,9.4,0.6
COc1ccc(CN2CCN(Cc3ccc(C(F)(F)F)cc3)CC2)cc1,-3.3,-1.9,-0.9,0.2,-1.4,-3.3,.,.
COc1ccc(Sc2cccc3c2S(=O)(=O)N([C@H](C)c2ccccc2)C[C@@H](COCc2ccccc2)O3)cc1OC,0.4,.,1.0,.,-1.2,-2.0,.,.
Cc1ccc(Cn2cccc(-c3nc4ccccc4s3)c2=O)cc1,2.0,3.1,1.1,9.1,-0.4,7.8,.,.
COc1ccc(C(=O)NOCc2ccccc2)cc1,4.9,-1.7,1.3,1.7,0.6,8.7,.,.
O=C(/C=C/Nc1ccc(Oc2ccccc2Cl)cc1)c1ccco1,2.4,2.6,1.4,9.4,-0.1,14.6*,16.6*,0.6
CC(=O)NCCC(=O)Nc1nc2ccc(Oc3ccccc3)cc2s1,5.0,1.9,2.4,11.4,0.6,21.0*,14.9*,0.7
O=C(Nc1ccc(NC(=O)c2ccco2)nc1)c1cccc(F)c1,3.2,0.4,2.7,-3.3,0.1,13.4*,16.2*,0.6
CCC(C(=O)OCC(=O)Nc1ccc(F)cc1)c1ccccc1 (stereo not drawn),-1.5,-0.3,-0.6,0.0,-1.5,-1.0,.,.
SMILES,hcDAF-12 act,DAX1 inh-1,DAX1 inh-2,AHR act,ssDAF-12 act,hgDAF12 agonist,hgDAF12 ag,LXRb DAF12 ctr
CC(=O)NCC1CCCN(C(=O)c2ccc(OC3CCN(Cc4ccccn4)CC3)cc2)C1 (stereo not drawn),-2.1,0.2,0.0,-0.6,-0.7,-0.8,.,.
COC(=O)c1cc2c(s1)-c1ccccc1CC2,4.5,1.4,0.5,8.4,0.3,3.5,.,.
CCN(CC(=O)Nc1ccc2c(c1)OCCO2)C(=O)/C=C/c1ccc([N+](=O)[O-])cc1,-1.2,-0.1,-1.0,-2.0,-0.7,0.1,.,.
CC(C)c1ccc(NC(=S)NC2CCCCCC2)cc1,1.5,-1.3,2.0,11.7,-1.0,15.7*,9.4,0.3
COc1ccc(C(=O)NC2CC2)cc1OC1CCN(Cc2cc(C)cc(C)c2)CC1,-0.9,-0.2,0.4,14.2,-1.2,-0.2,.,.
COc1ccc(S(=O)(=O)N2CCCc3nc(C)c(C)cc32)cc1,-1.4,.,1.1,.,-0.6,-2.7,.,.
CN(C)c1cc[n+](CC(=O)N2c3ccccc3Sc3ccccc32)cc1,-1.7,-0.7,-0.3,2.4,-1.3,-1.2,.,.
Cc1ccc(C(=O)NCCCc2ccccc2)c(Cl)c1,6.5*,5.1*,2.0,5.8,0.4,14.7*,11.4*,0.5
CSc1ccc(S(=O)(=O)Nc2c(C)n(C)n(-c3ccccc3)c2=O)cc1,2.1,-0.8,0.7,-1.1,-1.7,-0.6,.,.
COc1ccc2nc(NN=C(C)c3ccccn3)cc(C)c2c1,-0.4,-4.9,-0.4,.,-0.8,1.9,.,.
Cc1ccc2nc(-c3ccc(C#N)cc3)c(Cc3cccc(F)c3)n2c1,-1.2,.,-0.5,.,-0.2,3.6,.,.
O=C(Nc1ccccn1)c1ccc(Br)s1,1.3,0.5,1.2,16.6,0.6,16.4*,13.4*,0.7
Cc1nonc1CN(C)C(=O)CC1C(=O)NCCN1Cc1ccc(F)c(F)c1 (stereo not drawn),-0.7,-0.7,0.1,0.8,-1.7,-0.1,.,.
Nc1ccccc1NC1=CC(=O)CC(c2ccco2)C1 (stereo not drawn),4.1,2.2,1.6,6.4,0.7,13.4*,-0.2,0.0
C#CCN1C(=O)S/C(=C/c2cc(C)n(CC)c2C)C1=O,4.9,1.4,2.9,5.9,0.1,17.7*,19.7*,0.9
O=[N+]([O-])c1cccnc1NCCNc1ncc(C(F)(F)F)cc1Cl,1.6,2.6,1.7,1.2,-0.5,14.2*,14.8*,0.4
Cc1cc(NC(=O)C2COc3ccccc3O2)no1 (stereo not drawn),4.5,1.5,1.0,-1.8,-1.1,19.4*,4.6,0.2
COc1ccc(NC(=O)c2ccc(C)cc2)cc1,3.8,-0.9,3.9*,-7.9,0.8,14.3*,17.8*,0.9
COc1ccc(CCN(C)C(=O)CSc2nnnn2C)cc1OC,-1.2,-0.4,-0.3,-0.8,-1.5,-2.1,.,.
